From PubChem BioAssay
ELG1 genotoxic: induces genotoxicity in HEK293T cells with luciferase-tagged ELG1 | HEK293T ELG1-luciferase reporter, luminescence, 16 h | 1.3% of 330,000 active | Potency, µM (doses to about 46 µM), inactives show at the top dose activity change, positive = activation, actives largely listed as activators | AID 504466; further: % of control where 0% means no effect; nearly all actives have a fitted effect of over 60% in size
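Genotoxic stress is detected as increased luminescence from luciferase-tagged ELG1 in HEK293T cells, measured with ONE-Glo after a 16 hr treatment at 37 °C.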
SW480 rereplic: DNA re-replication induction in SW480 cells; SW480 DNA re-replication, Hoechst DNA content imaging, 48 h; Potency, µM (top dose mostly 46.1 µM), for the others: at the top dose re-replication activation, hits mostly activators; 1.8% of 340,000 active; AID 624297; further: % of control where 0% means no effect; nearly all actives have a fitted effect of over 55% in size
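SW480 cells exposed to compounds for 48 hr at 37 C, 5% CO2, then Hoechst-stained 40 min. Nuclear DNA content imaged by fluorescence scanning (405 nm excitation, 500-530 nm emission); re-replication scored as increased high-intensity nuclei.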
p53 reactivator: mutant p53 re-activation in reporter cells | H1299 p53-A138V BP100-luciferase reporter, luminescence, 24 h | Potency, µM (series often up to 92.2 µM), inactives show top-dose activity change, positive = activation, usual class: activators | 0.063% of 320,000 active; further: % of control where 0% means no effect; nearly all actives have a fitted effect of over 45% in size
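H1299 (p53-null), stable ts p53-A138V + BP100-Luc; 1000 cells/well, Opti-MEM/10% FBS; cpd 4 pt, 1:5; 24 h, 37 deg C, 5% CO2; detection reagent 10 min RT; luminescence.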
A-T KAP1 phos: potential ataxia-telangiectasia treatment; F2112 A-T fibroblasts, KAP-1 phosphorylation AlphaLISA; neocarzinostatin DNA damage 30 min before lysis; Potency, µM (titrated, usually from 57.5 µM), for inactives: at the highest dose activation, actives largely listed as activators; 0.19% of 320,000 active; AID 485349; further: % of control where 0% means no effect; nearly all actives have a fitted effect of over 45% in size
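hTERT-immortalized A-T patient fibroblasts (F2112), 500 cells/well in OPTI-MEM, 1% FBS, got compounds for 60 min, then NCS for 30 min at 37C. Lysates were then assayed for phospho-KAP-1 by AlphaLISA (anti-pKAP1 donor, anti-KAP1 acceptor beads), 6 hr at 25C.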
ELG1 repair inh: blocks ELG1-dependent DNA repair in HEK293T cells. HEK293T ELG1-luciferase reporter, luminescence, 16 h; DNA damage induced by 5-fluorouridine. Potency, µM (top dose mostly 46.1 µM), inactives show top-dose activity change, negative = inhibition, hits mostly inhibitors. 2.3% of 330,000 active; further: on the % scale 0 is the no-effect control and ±100 the full control effect; nearly all actives have a fitted effect of over 55% in size
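5-Fluorouridine DNA damage + compound/DMSO, 2,000 cells/well, 16 h, 37 °C/5% CO2. ONE-Glo, 30 min RT, luminescence. Readout = decrease in reporter signal.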
MCF10A rerep: induces DNA re-replication in MCF 10a normal breast cells; 2.9% of 350,000 active; MCF 10A DNA re-replication, Hoechst nuclear intensity, 48 h; Potency, µM (doses to about 46.1 µM), for the others: at the highest dose activity, positive = re-replication, most hits filed as activators; further: % of control where 0% means no effect; nearly all actives have a fitted effect of over 50% in size
ELG1 FLuc counter: luciferase inhibition in cell-free luciferin readout for ELG1 hits; shares compounds with ELG1 repair inh; cell-free firefly luciferase luminescence counter-screen, ViewLux; Potency, µM (series often up to 46.1 µM), for inactives: at the top dose activity change, negative = inhibition, usual class: inhibitors; 3% of 350 active; AID 624247; further: on the % scale 0 is the no-effect control and ±100 the full control effect
ELG1 Luc conf: human ELG1 repair inhibition, luciferase-tagged ELG1 confirmation; shares compounds with ELG1 repair inh; HEK293T ELG1-luciferase levels, luminescence; cells co-treated with 5-fluorouridine; Potency, µM (series often up to 46.1 µM), inactives show at the top dose activity change, negative = inhibition, most hits filed as inhibitors; 68% of 670 active; AID 624248; further: on the % scale 0 is the no-effect control and ±100 the full control effect; nearly all actives have a fitted effect of over 55% in size
ELG1-Luc MMS: MMS-stimulated human ELG1 repair inhibition, confirmed; shares compounds with ELG1 repair inh; HEK293T luciferase-tagged ELG1 level, MMS stimulated; 53% of 670 active; Potency, µM (top dose mostly 46.1 µM), without a hit: at the highest dose activity change, negative = inhibition, hits mostly inhibitors; further: on the % scale 0 is the no-effect control and ±100 the full control effect; nearly all actives have a fitted effect of over 60% in size
ELG1 5-FU: confirmation of ELG1 repair inhibitors: viability with 5FU; AID 624250; shares compounds with ELG1 repair inh; Potency, µM (highest dose often 46.1 µM), for inactives: top-dose activity change, negative = viability loss, most hits filed as cytotoxic; 670 tested, under 10 active; cell viability with 5-FU, ELG1-dependent repair;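 further: ELG1-luc HEK293T cells cotreated with 5-fluorouridine at 10 µM final; viability measured 16 h after compound addition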
ELG1 MMS cell: confirmation of ELG1 repair inhibitors: viability with MMS. shares compounds with ELG1 repair inh. Cell viability with MMS, ELG1-dependent DNA repair. Potency, µM (series often up to 46.1 µM), for inactives: at the highest dose activity change, negative = viability loss, hits mostly cytotoxic. 33% of 670 active. AID 624251;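 further: ELG1-luc HEK293T cells co-treated with 10 µM MMS; viability read 16 h after compound addition; on the % scale 0 is the no-effect control and ±100 the full control effect; nearly all actives have a fitted effect of over 60% in size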
ELG1 unstim viab: counter-screen for ELG1 repair inhibitors: unstimulated cell viability; shares compounds with ELG1 repair inh; cell viability counter-screen, unstimulated, luminescence; Potency, µM (series often up to 45.9 µM), without a hit: top-dose activity change, negative = loss of viability, most hits filed as cytotoxic; 8% of 900 active;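 further: compound exposure lasted 16 hours before reading; on the % scale 0 is the no-effect control and ±100 the full control effect; nearly all actives have a fitted effect of over 55% in size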
FLuc biochem: inhibits purified firefly luciferase, counter-screen for ELG1 hits; shares compounds with ELG1 repair inh; AID 624253; purified firefly luciferase, luminescence counter-screen; 10% of 350 active; Potency, µM (highest dose often 57.5 µM), for the others: top-dose activity, negative = inhibition, hits mostly inhibitors; further: on the % scale 0 is the no-effect control and ±100 the full control effect
An asterisk follows results filed as active. Hits are enriched below; roughly 7.1% of the tested compounds scored in any of these assays. The call rests on the fitted dose curve; in most records, active means well fitted curve in the direction sought with a large enough effect; inconclusive means small, poorly fitted or top-dose-only effect, or another doubt; inactive means no such curve, though single readings can be large; an effect the other way counts as inactive or inconclusive. Potency means the concentration at half of the fitted maximal effect.

How did COc1ccc(COC(=O)C2=C(C)NC(=O)NC2c2ccccc2)cc1 (stereo not given) do in these assays?
ELG1 genotoxic: -9.5%; SW480 rereplic: 1.3%; A-T KAP1 phos: 0.4%; ELG1 repair inh: inconclusive; MCF10A rerep: 3.7%

What do the screens show for `CC(C)OCCCNC(=O)c1cccs1`?
ELG1 genotoxic: 5.2%; SW480 rereplic: -0.7%; p53 reactivator: -0.9%; A-T KAP1 phos: -1.2%; ELG1 repair inh: 2.2%; MCF10A rerep: -0.1%

How did COc1ccccc1/C=N/NC(=O)CO do in these assays?
ELG1 genotoxic: -4.8%; SW480 rereplic: -3.5%; p53 reactivator: -3.2%; A-T KAP1 phos: -0.5%; ELG1 repair inh: 0.4%; MCF10A rerep: 6.0%

Results for CC(=O)N1CCN(CC(=O)Nc2ccccc2C(=O)Nc2ccccc2)CC1 ?
ELG1 genotoxic: 1.8%; SW480 rereplic: -23.9%; p53 reactivator: 1.3%; A-T KAP1 phos: 12.5%; ELG1 repair inh: inconclusive; MCF10A rerep: 29.7%; ELG1 Luc conf: 3.53µM*; ELG1-Luc MMS: 43.4%; ELG1 5-FU: inconclusive; ELG1 MMS cell: -2.1%; ELG1 unstim viab: -0.9%

How did O=C(c1cc(COc2ccc3ncccc3c2)on1)N1CCCC1 do in these assays?
ELG1 genotoxic: 4.0%; SW480 rereplic: 3.4%; p53 reactivator: 0.3%; A-T KAP1 phos: 8.5%; ELG1 repair inh: inconclusive; MCF10A rerep: 14.4%; ELG1 FLuc counter: 25.1%; ELG1 Luc conf: 40.6%; ELG1-Luc MMS: 12.6µM*; ELG1 5-FU: -1.4%; ELG1 MMS cell: 15.8µM*; ELG1 unstim viab: inconclusive; FLuc biochem: inconclusive

What do the screens show for `Cn1c(=O)c2c(nc(CN3CCc4ccccc4C3)n2Cc2ccccc2F)n(C)c1=O`?
ELG1 genotoxic: -11.3%; SW480 rereplic: inconclusive; p53 reactivator: -12.0%; A-T KAP1 phos: -8.1%; ELG1 repair inh: inconclusive; MCF10A rerep: inconclusive; ELG1 Luc conf: 8.88µM*; ELG1-Luc MMS: -27.8%; ELG1 5-FU: inconclusive; ELG1 MMS cell: 8.6%; ELG1 unstim viab: -15.0%

How did COc1ccc(CCNC(=O)c2ccc(Cl)c(S(=O)(=O)N3CCCC3)c2)cc1 do in these assays?
ELG1 genotoxic: -2.7%; SW480 rereplic: -6.8%; p53 reactivator: 1.3%; A-T KAP1 phos: 5.2%; ELG1 repair inh: inconclusive; MCF10A rerep: 4.7%

What do the screens show for `CCC(=O)N/C(=N/c1nc(C)cc(C)n1)Nc1ccc(C)cc1`?
ELG1 genotoxic: -5.1%; SW480 rereplic: 1.6%; p53 reactivator: -2.5%; A-T KAP1 phos: 0.0%; ELG1 repair inh: inconclusive; MCF10A rerep: inconclusive

What do the screens show for `COc1ccc(-c2cc3ncnc(Cl)c3s2)cc1`?
ELG1 genotoxic: inconclusive; SW480 rereplic: 7.4%; p53 reactivator: inconclusive; A-T KAP1 phos: -11.5%; ELG1 repair inh: inconclusive; MCF10A rerep: inconclusive

What do the screens show for `COc1ccc(/C=N\NC(=O)COc2ccccc2Cl)cc1Cn1nc(C)cc1C`?
ELG1 genotoxic: -1.9%; SW480 rereplic: 5.9%; p53 reactivator: -30.6%; A-T KAP1 phos: -4.2%; ELG1 repair inh: -0.6%; MCF10A rerep: 27.8%

How did COc1ccc(S(=O)(=O)NCc2ccncc2)cc1NC(=O)c1ccc(Cl)cc1 do in these assays?
ELG1 genotoxic: -5.9%; SW480 rereplic: -344.0%; p53 reactivator: -5.0%; A-T KAP1 phos: -8.7%; ELG1 repair inh: inconclusive; MCF10A rerep: 1.3%; ELG1 FLuc counter: 8.9%; ELG1 Luc conf: 17.7µM*; ELG1-Luc MMS: inconclusive; ELG1 5-FU: -2.6%; ELG1 MMS cell: inconclusive; ELG1 unstim viab: inconclusive; FLuc biochem: -1.6%

What do the screens show for `CCOc1ccc(NC(=O)c2cc3cc4ccc(C)cc4nc3o2)cc1`?
ELG1 genotoxic: -15.5%; p53 reactivator: -0.5%; A-T KAP1 phos: 0.8%; ELG1 repair inh: inconclusive

What do the screens show for `CCc1ccc(OCC(=O)Nc2ccc(-c3nc4ccccc4o3)c(O)c2)cc1`?
ELG1 genotoxic: inconclusive; SW480 rereplic: 2.1%; p53 reactivator: 2.1%; A-T KAP1 phos: 22.2%; ELG1 repair inh: inconclusive; MCF10A rerep: 0.0%; ELG1 FLuc counter: 14.9%; ELG1 unstim viab: -1.9%; FLuc biochem: 0.6%

What do the screens show for `COc1ccc(C(=O)N2CCc3cc(OC)c(OC)cc3C2c2ccc(OC)c(OC)c2)cc1OC` (stereo not given)?
ELG1 genotoxic: 3.5%; SW480 rereplic: 4.3%; p53 reactivator: -13.6%; A-T KAP1 phos: 10.0%; ELG1 repair inh: 3.66µM*; MCF10A rerep: -17.6%; ELG1 Luc conf: inconclusive; ELG1-Luc MMS: 15.4%; ELG1 5-FU: inconclusive; ELG1 MMS cell: -12.8%; ELG1 unstim viab: -19.0%
